JMJD2E inh = qHTS Assay for Inhibitors of Human Jumonji Domain Containing 2E (JMJD2E); Potency, µM (doses to about 57.1 µM), without a hit: at the highest dose activity change, negative = inhibition, most hits filed as inhibitors; JMJD2E catalytic domain, FDH-coupled NADH fluorescence (FDH is formaldehyde dehydrogenase); 230,000 tested, 1.6% active; Lysine-specific demethylase 4E (Homo sapiens), B2RXH2; active = well fitted inhibition curve with a large enough effect, not every such curve was filed as active; inconclusive = small, poorly fitted or top-dose-only effect, or another doubt; inactive = no such curve, though single readings can be large or run the other way;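 note: potency is the fitted concentration of half-maximal effect; 0% = wells with enzyme and -100% = buffer wells without enzyme; nearly all actives have a fitted effect of over 50% in size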
Target sequence (B2RXH2 1-337 limits assumed): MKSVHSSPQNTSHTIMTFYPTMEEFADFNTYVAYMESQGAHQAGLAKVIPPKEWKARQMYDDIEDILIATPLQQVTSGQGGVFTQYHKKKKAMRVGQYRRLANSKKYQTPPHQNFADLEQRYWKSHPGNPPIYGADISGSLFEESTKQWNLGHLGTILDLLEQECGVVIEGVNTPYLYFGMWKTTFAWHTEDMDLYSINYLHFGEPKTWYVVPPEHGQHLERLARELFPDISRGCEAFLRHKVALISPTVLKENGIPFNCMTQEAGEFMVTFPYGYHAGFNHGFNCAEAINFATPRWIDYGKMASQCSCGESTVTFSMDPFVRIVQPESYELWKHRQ
Tau fibril FP = qHTS for Inhibitors of Tau Fibril Formation, Fluorescence Polarization; Microtubule-associated protein tau (Homo sapiens), P10636; K18 P301L tau heparin fibrillization, Alexa594 FP, 6 h; Potency, µM (series often up to 57.7 µM), for the others: at the highest dose activity, negative = inhibition, hits mostly inhibitors; 280,000 tested, 0.39% active; AID 1468, 2008; note: potency is the fitted concentration of half-maximal effect; nearly all actives have a fitted effect of over 55% in size
Target sequence (P10636 561-689 P618L limits assumed): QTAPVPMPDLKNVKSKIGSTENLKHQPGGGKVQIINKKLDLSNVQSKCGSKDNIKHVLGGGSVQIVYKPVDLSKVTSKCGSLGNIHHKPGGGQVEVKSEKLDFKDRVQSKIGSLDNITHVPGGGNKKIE
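Recombinant K18 P301L […], labeled with Alexa 594 at 0.24 uM over 15 uM unlabeled; heparin inducer 20 uM final; 37 C, 6 hr; FP endpoint.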
Sfp PPTase inh = qHTS Assay for Inhibitors of Bacillus subtilis Sfp phosphopantetheinyl transferase (PPTase). 4'-phosphopantetheinyl transferase ffp (Bacillus subtilis), Q9F4F7. Biochemical Sfp PPTase activity, qHTS. Potency, µM, inactives show largest response in the series, negative = inhibition, most hits filed as inhibitors. 310,000 tested, 3.5% active. AID 1490, 2009;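 note: the enzyme is Sfp with the accession as filed and its product quenches rhodamine fluorescence; potency is the fitted concentration of half-maximal effect; 0% = enzyme reaction without inhibitor and -100% = no enzyme wells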
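Step 1, compound plus 15 nM Sfp-PPTase, 15 min, room temperature. Step 2, add rhodamine-CoA (5 uM) and BHQ-2-YbbR (12.5 uM). Step 3, read 525/598 nm fluorescence at 0 and 30 min.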
Tau fibril ThT = qHTS for Inhibitors of Tau Fibril Formation, Thioflavin T Binding; AID 1460, 2008; Microtubule-associated protein tau (Homo sapiens), P10636; 270,000 tested, 2.1% active; recombinant tau K18 P301L, heparin-induced fibrillization, ThT fluorescence; Potency, µM (highest dose often 57.4 µM), without a hit: top-dose activity, negative = inhibition, actives largely listed as inhibitors; note: potency is the fitted concentration of half-maximal effect; nearly all actives have a fitted effect of over 55% in size
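Aggregation was driven by heparin (20 uM final) acting on recombinant tau […] bearing P301L in 100 mM sodium acetate pH 7; fibrils were detected with Thioflavin T.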
Tau fluor counter = Counterscreen qHTS for Inhibitors of Tau Fibril Formation, Fluorescence Polarization | 280,000 tested, 0.93% active | AID 1463, 2008 | tau K18 P301L (four-repeat tau fragment) Alexa594 fluorescence, heparin fibrillization | Potency, µM (series often up to 57.7 µM), inactives show at the highest dose activity change, negative = decrease; note: potency is the fitted concentration of half-maximal effect; nearly all actives have a fitted effect of over 55% in size
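Human K18 P301L tau (15 uM unlabeled plus 0.24 uM Alexa 594-labeled, final) in 100 mM sodium acetate pH 7 was mixed with compound and 20 uM heparin and incubated 6 hr at 37 C.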
FBPA coupling cs = qHTS Assay for Inhibitors of Fructose-1,6-bisphosphate Aldolase from Giardia Lamblia: Coupling assay counterscreen | activity change, negative = inhibition, % at 58.2 µM, hits read low | coupling enzyme system counterscreen, AmpLite Red fluorescence | 290,000 tested, 0.67% active | AID 2472, 2010; in the data active = activity change below about -30%
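Counterscreen lacking aldolase: glyceraldehyde-3-phosphate coupling-enzyme reagent preincubated 10 min at RT with compound (at 57.5 uM final), then substrate/coupling system with AmpLite Red added; fluorescence read at 525/598 nm after 20 min RT.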
* marks the source's active call; other numbers are inactive results; ? = inconclusive; nt = no result shown; [ ] = remark or other dose. An excerpt weighted towards active compounds, which were near 5.3% of everything screened. Unless noted, calls come from the whole dose curve; as a rule, active = well fitted curve in the direction sought with a large enough effect; inconclusive = small, poorly fitted or top-dose-only effect, or another doubt; inactive = no such curve, though single readings can be large; an effect the other way counts as inactive or inconclusive. Unless noted, % is set by controls: 0 for no effect and ±100 for the full control effect.

SMILES	JMJD2E inh	Tau fibril FP	Sfp PPTase inh	Tau fibril ThT	Tau fluor counter	FBPA coupling cs
CCCCCc1cc(=O)oc2c(C(CCN3CCCCC3)c3ccc4c(c3)OCO4)c(OC)cc(OC)c12 (stereo unspecified)	-9.0%	0.2%	56.2µM*	-11.0%	13.2%	2.1
COc1ccc(Cl)cc1NC(=O)CSc1ccc2nnc(CCNS(=O)(=O)c3ccccc3)n2n1	nt	-0.2%	nt	0.5%	-12.1%	nt
COc1cc(/C=C2\SC(=O)NC2=O)ccc1Oc1ccc([N+](=O)[O-])cc1[N+](=O)[O-]	-5.6%	-9.8%	56.2µM*	14.1µM*	?	2.5
CCCCC/C=C\C/C=C\C/C=C\C/C=C\CCCCCC(=O)NCCCC(=O)O	-4.7%	-10.5%	2.3%	-8.7%	-15.1%	-1.8
NS(=O)(=O)c1ccc(NC2=CC(c3ccc([N+](=O)[O-])cc3)N(c3ccc(S(N)(=O)=O)cc3)C2=O)cc1 (stereo unspecified)	?	-14.5%	11.2µM*	?	12.6µM*[quencher]	-1.2
Nc1c(C(=O)c2ccccc2)sc(Nc2ccc(Cl)c(Cl)c2)c1C(=O)Nc1ccccc1	nt	-13.3%	nt	20µM*	?	nt
O=c1ncccn1[C@@H]1O[C@H](CO)[C@@H](O)[C@H]1O	nt	nt	6.8%	nt	nt	-0.4
O=C1NCCCC1C(=O)N1CCCCC1 (stereo unspecified)	4.2%	-5.7%	-11.8%	-1.2%	-0.6%	2.4
COc1ccc(CCNC(=O)Cc2c(C)c3c(cc(C)c4c(C)coc43)oc2=O)cc1	nt	-3.7%	nt	8.7%	6.7%	nt
COc1cc(N/N=C(\C)c2ccc(N)cc2)nc(-c2ccccc2)n1	?	3.4%	14.9%	15.8µM*	14.1µM*[quencher]	-2.8
C/C=C(\C)C(=O)NCCN1C2=NC[C@H](C(C)C)N2C[C@@H]1Cc1ccc(OC)cc1	16.4%	-5.2%	-11.8%	-16.2%	-7.9%	2.0
S=C(NCCc1ccccc1)Nc1cnc2ccccc2c1	25.1µM*	?	5.4%	17.3%	?	-0.1
Cc1ccc(C(=O)c2coc3cc([N+](=O)[O-])c(O)c([N+](=O)[O-])c23)cc1	-1.9%	-1.2%	39.8µM*	3.55µM*	-27.8%	-34.8*
COc1cc(N/N=C(\C)c2ccc(O)c(C)c2)nc(-c2ccccc2)n1	31.6µM*	?	8.9%	?	8.91µM*[quencher]	-3.3
CCOC(=O)c1c(C)[nH]c(C=O)c1Cc1cccc(Cl)c1	-2.0%	-2.5%	3.9%	-16.5%	-21.4%	-3.9
COc1ccc(/C=C2\SC(N)=NC2=O)cc1	nt	nt	8.3%	nt	nt	4.0
COC(=O)N1C(c2ccccc2)=Cc2ccccc2C1C1(C(=O)OC)CCCC1=O (stereo unspecified)	-15.9%	-3.0%	-1.5%	5.8%	1.1%	6.2
COCCCN(Cc1ccco1)C(=O)c1cc2c(s1)-c1ccccc1OC2	nt	8.5%	nt	?	-15.7%	nt
Cc1ccc(NC(=S)Nc2cccc3cnccc23)c(C)c1	?	?	50.1µM*	?	-13.2%	-36.3*
COc1ccccc1N1CCN(C(=O)Cn2ncc3c(=O)oc4ccccc4c32)CC1	nt	-1.9%	nt	-7.7%	-8.4%	nt
C[N+]1=C(/C=C/Nc2ccccc2Cl)C(C)(C)c2ccccc21	-9.3%	?	-15.4%	28.2µM*	?	-0.4
COc1cc(C2Nc3cccc4cccc(c34)N2)cc(OC)c1O	7.0%	?	50.1µM*	15.8µM*	4.47µM*[quencher]	-25.0
COC(=O)C(Cc1c[nH]c2ccccc12)NC(=O)COc1ccc(Cl)cc1Cl (stereo unspecified)	nt	12.4%	nt	-12.4%	?	nt
CC(=O)N(CCC(c1ccco1)C(C)C)Cc1ccc(Cl)cc1 (stereo unspecified)	0.4%	1.3%	-19.5%	-14.8%	-5.5%	4.4
COc1cc(OC)c2c(c1C(CCN1CCCC1)c1ccc(N(C)C)cc1)OC(=O)CC2c1ccc(N(C)C)cc1 (stereo unspecified)	nt	nt	-16.3%	nt	nt	-0.1
SMILES	JMJD2E inh	Tau fibril FP	Sfp PPTase inh	Tau fibril ThT	Tau fluor counter	FBPA coupling cs
COc1cccc(NC(=O)CSc2ccc(-c3ccco3)nn2)c1	nt	nt	50.1µM*	nt	nt	nt
COc1ccc(C2/C=C\CN(C(=O)CC(C)(C)C)C(C)C(=O)N2Cc2ccc(F)cc2)cc1 (stereo unspecified)	nt	nt	9.5%	nt	nt	-1.6
C/C(=N\N=C\c1ccc(N(C)C)cc1)c1cccc([N+](=O)[O-])c1	-23.1%	9.0%	?	1.26µM*	-29.3%	0.5
COc1ccc(OC)c(Nc2nc(-c3ccc(C)cc3)nc3ccccc23)c1	nt	-12.9%	nt	1.4%	?	nt
O=C(Nc1ccc(F)cc1)c1nc(SCc2ccccc2F)ncc1Cl	nt	-12.1%	nt	0.8%	-5.6%	nt
COc1cc(/C=C2/C(=O)ON=C2C)cc(Cl)c1O	nt	nt	-11.1%	nt	nt	-5.9
CN(C)C(=O)c1ccc(-c2cncnc2NCc2cccs2)cc1	?	-6.5%	50.1µM*	-8.5%	-7.0%	-0.5
COc1ccc(NC(=O)Cn2c3ncccc3c(=O)n2-c2ccc(C)c(C)c2)c(OC)c1	nt	-13.7%	nt	-3.8%	-12.8%	nt
CC(C)C(=O)Nc1ccc(N2CCN(c3ccc(F)cc3)CC2)cc1	3.5%	-1.4%	19.5%	?	-9.6%	5.8
Cc1nc(NC(=O)c2ccccc2)sc1-c1csc(N)n1	-12.8%	-3.5%	-17.0%	12.6µM*	?	-6.8
Cc1nnc(SCC(=O)N2N=C(c3ccc(Cl)cc3)CC2c2ccco2)[nH]c1=O (stereo unspecified)	?	-10.0%	50.1µM*	?	-13.2%	-1.5
O=C(N/N=C/c1ccc(N2CCCCC2)o1)c1ccccc1[N+](=O)[O-]	-22.9%	3.2%	?	?	-14.3%	-7.6
N#CCCN/N=C(/Cc1nc2ccccc2[nH]1)c1cccc(Cl)c1	?	7.6%	8.6%	?	?	-5.1
CC1CCC(C(C)C)C(P(=O)(c2ccccc2)c2ccccc2)C1 (stereo unspecified)	nt	nt	3.2%	nt	nt	-0.1
COc1ccc(N=Nc2cnc(C)nc2-c2ccccc2)cc1	-1.9%	9.9%	-24.8%	17.8µM*	?	-0.7
O=C(NCC(c1ccc2c(c1)OCO2)N1CCN(c2ccccc2)CC1)c1ccccc1 (stereo unspecified)	nt	10.9%	nt	-14.6%	-17.7%	nt
O=[N+]([O-])c1cc(-c2nc(-c3ccccc3)no2)ccc1NCCc1ccccc1	nt	-4.0%	nt	-5.4%	-12.1%	nt
C=CCNC(C(=O)Nc1cccc(OC)c1)c1ccccc1 (stereo unspecified)	3.6%	-0.9%	-9.7%	-2.8%	-0.7%	-0.7

Compound activity deposited in PubChem BioAssay by National Center for Advancing Translational Sciences (NCATS).
